From the supplement of paper PMC6555819

Assays:
Experiment in all cases: PBM binding z-score (relative to random genomic background probes); higher = stronger binding; sequences stand for … in GC…GCGATTGACAGCGTAGAATGAAGG
[1] = test system: FXR:RXRa (NR concentration 270 nM, RXRa partner concentration 90 nM)
Summary of the method: (§1)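 Custom Agilent 4×180K protein-binding microarrays carried double-stranded probes, each with a 34-nt variable region. These regions held direct-repeat seeds, single-nucleotide variants, half-site ablations and random human genomic background sequences. Ligand-free nuclear receptor dimers were incubated on the arrays for 1 h, antibodies against each partner (one per run) detected binding, and scanned fluorescence was regression-normalized. Binding z-scores take the random background probes as reference.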

[2] = test system: LXRa:RXRa (NR concentration 270 nM, RXRa partner concentration 90 nM)
Summary of the method: as §1

[3] = test system: LXRa homodimer (NR concentration 270 nM)
Summary of the method: as §1

[4] = test system: LXRb:RXRa (NR concentration 270 nM, RXRa partner concentration 90 nM)
Summary of the method: as §1

[5] = test system: LXRb homodimer (NR concentration 270 nM)
Summary of the method: as §1

[6] = test system: PPARa:RXRa (NR concentration 270 nM, RXRa partner concentration 90 nM)
Summary of the method: as §1

[7] = test system: PPARg:RXRa (NR concentration 180 nM, RXRa partner concentration 90 nM)
Summary of the method: as §1

[8] = test system: PPARg:RXRa 270nM:90nM, anti-RXR (NR concentration 270 nM, RXRa partner concentration 90 nM)
Summary of the method: as §1

[9] = test system: PPARg:RXRa 30nM:10nM, anti-RXR (NR concentration 30 nM, RXRa partner concentration 10 nM)
Summary of the method: as §1

[10] = test system: PPARg:RXRa 90nM:30nM, anti-RXR (NR concentration 90 nM, RXRa partner concentration 30 nM)
Summary of the method: as §1

[11] = test system: PPARg:RXRa DBDmut IVT, anti-RXR (DBD mutation: RXRa K156A/R161A, NR concentration 270 nM, RXRa partner concentration 90 nM)
Summary of the method: as §1

[12] = test system: PPARg:RXRa IVT, anti-PPARg (NR concentration 270 nM, RXRa partner concentration 90 nM)
Summary of the method: as §1

[13] = test system: PPARg DBDmut:RXRa IVT, anti-PPARg (DBD mutation: PPARg1 K132A/R137A, NR concentration 270 nM, RXRa partner concentration 90 nM)
Summary of the method: as §1

[14] = test system: PPARg DBDmut IVT, anti-PPARg (DBD mutation: PPARg1 K132A/R137A, NR concentration 270 nM)
Summary of the method: as §1

[15] = test system: PPARg homodimer (NR concentration 180 nM)
Summary of the method: as §1

[16] = test system: PXR:RXRa (NR concentration 270 nM, RXRa partner concentration 90 nM)
Summary of the method: as §1

[17] = test system: PXR homodimer (NR concentration 270 nM)
Summary of the method: as §1

[18] = test system: RARa:RXR (NR concentration 270 nM, RXRa partner concentration 90 nM)
Summary of the method: as §1

[19] = test system: RARa homodimer (NR concentration 270 nM)
Summary of the method: as §1

[20] = test system: RARb:RXRa (NR concentration 270 nM, RXRa partner concentration 90 nM)
Summary of the method: as §1

Sequence: TCATATAGGTAATACAGGTCAAAGTCGGCATCTA
- PBM binding z-score [1]: 3.34
- PBM binding z-score [2]: 5.45
- PBM binding z-score [3]: 7.33
- PBM binding z-score [4]: 4.42
- PBM binding z-score [5]: 1.69
- PBM binding z-score [6]: 4.33
- PBM binding z-score [7]: 3.55
- PBM binding z-score [8]: 4.08
- PBM binding z-score [9]: 4.34
- PBM binding z-score [10]: 4.27
- PBM binding z-score [11]: 4.69
- PBM binding z-score [12]: 4.55
- PBM binding z-score [13]: 2.09
- PBM binding z-score [14]: 2.09
- PBM binding z-score [15]: 2.8
- PBM binding z-score [16]: 3.34
- PBM binding z-score [17]: 1.5
- PBM binding z-score [18]: 3.94
- PBM binding z-score [19]: 2.09
- PBM binding z-score [20]: 2.49

Sequence: GGAACTAGGGCAAGTTGATAGCAGAGTTTGATGG
- PBM binding z-score [1]: 0.0855
- PBM binding z-score [2]: 0.0269
- PBM binding z-score [3]: 0.0494
- PBM binding z-score [4]: -0.0975
- PBM binding z-score [5]: -0.374
- PBM binding z-score [6]: 2.15
- PBM binding z-score [7]: 3.63
- PBM binding z-score [8]: 3.21
- PBM binding z-score [9]: 1.12
- PBM binding z-score [10]: 2.57
- PBM binding z-score [11]: 7.19
- PBM binding z-score [12]: 6.86
- PBM binding z-score [13]: 0.964
- PBM binding z-score [14]: 0.266
- PBM binding z-score [15]: 0.42
- PBM binding z-score [16]: 0.0404
- PBM binding z-score [17]: 0.803
- PBM binding z-score [18]: -0.0697
- PBM binding z-score [19]: -0.11
- PBM binding z-score [20]: 1.69

Sequence: ACTAGTTGGTTAGCTGAGGTCACACACAATTCGG
- PBM binding z-score [1]: 2.92
- PBM binding z-score [2]: 3.56
- PBM binding z-score [3]: 3.63
- PBM binding z-score [4]: 3.49
- PBM binding z-score [5]: 0.944
- PBM binding z-score [6]: 3.95
- PBM binding z-score [7]: 1.63
- PBM binding z-score [8]: 2.35
- PBM binding z-score [9]: 0.884
- PBM binding z-score [10]: 1.41
- PBM binding z-score [11]: 0.671
- PBM binding z-score [12]: 2.34
- PBM binding z-score [13]: 0.586
- PBM binding z-score [14]: 0.524
- PBM binding z-score [15]: 3.15
- PBM binding z-score [16]: 5.03
- PBM binding z-score [17]: 2.31
- PBM binding z-score [18]: 4.59
- PBM binding z-score [19]: 1.66
- PBM binding z-score [20]: 3.06

Sequence: CGTCCAAGGTCAGAGAGGTCAGCGAATGCCGAGT
- PBM binding z-score [1]: 6.38
- PBM binding z-score [2]: 5.44
- PBM binding z-score [3]: 3.27
- PBM binding z-score [4]: 4.32
- PBM binding z-score [5]: 0.249
- PBM binding z-score [6]: 5.09
- PBM binding z-score [7]: 4
- PBM binding z-score [8]: 4.67
- PBM binding z-score [9]: 0.981
- PBM binding z-score [10]: 3.07
- PBM binding z-score [11]: 3.1
- PBM binding z-score [12]: 3.68
- PBM binding z-score [13]: -0.551
- PBM binding z-score [14]: -0.132
- PBM binding z-score [15]: 3.56
- PBM binding z-score [16]: 6.27
- PBM binding z-score [17]: 10.9
- PBM binding z-score [18]: 6.31
- PBM binding z-score [19]: 2.51
- PBM binding z-score [20]: 5.22

Sequence: CCTCGGAGGACAACAGGGGGTCAGAGCTGCCAGA
- PBM binding z-score [1]: 1.81
- PBM binding z-score [2]: 2.48
- PBM binding z-score [3]: 0.582
- PBM binding z-score [4]: 3.99
- PBM binding z-score [5]: 2.09
- PBM binding z-score [6]: 3.22
- PBM binding z-score [7]: 1.09
- PBM binding z-score [8]: 1.92
- PBM binding z-score [9]: -0.264
- PBM binding z-score [10]: 1.13
- PBM binding z-score [11]: -0.238
- PBM binding z-score [12]: 1.33
- PBM binding z-score [13]: 0.527
- PBM binding z-score [14]: 1.03
- PBM binding z-score [15]: 1.56
- PBM binding z-score [16]: 3.18
- PBM binding z-score [17]: 0.0814
- PBM binding z-score [18]: 3.3
- PBM binding z-score [19]: 0.607
- PBM binding z-score [20]: 2.71

Sequence: CCTCGTTGGTCAGGAGGTCACACACCGGATATGA
- PBM binding z-score [1]: 3.4
- PBM binding z-score [2]: 3.49
- PBM binding z-score [3]: 1.96
- PBM binding z-score [4]: 3.4
- PBM binding z-score [5]: 0.47
- PBM binding z-score [6]: 4.22
- PBM binding z-score [7]: 2.29
- PBM binding z-score [8]: 2.99
- PBM binding z-score [9]: 0.71
- PBM binding z-score [10]: 2.06
- PBM binding z-score [11]: 0.408
- PBM binding z-score [12]: 2.72
- PBM binding z-score [13]: 0.14
- PBM binding z-score [14]: 0.13
- PBM binding z-score [15]: 3.05
- PBM binding z-score [16]: 4.26
- PBM binding z-score [17]: 0.821
- PBM binding z-score [18]: 4.73
- PBM binding z-score [19]: 1.57
- PBM binding z-score [20]: 3.75

Sequence: CAGCCTAGGGCAGGGCCAGTATAGGAGGAACGTT
- PBM binding z-score [1]: -0.713
- PBM binding z-score [2]: -0.785
- PBM binding z-score [3]: -0.921
- PBM binding z-score [4]: -1.11
- PBM binding z-score [5]: -1.4
- PBM binding z-score [6]: -0.747
- PBM binding z-score [7]: -0.037
- PBM binding z-score [8]: -0.861
- PBM binding z-score [9]: -0.884
- PBM binding z-score [10]: -1.24
- PBM binding z-score [11]: -0.842
- PBM binding z-score [12]: -0.372
- PBM binding z-score [13]: -2.01
- PBM binding z-score [14]: -1.9
- PBM binding z-score [15]: -1.39
- PBM binding z-score [16]: -1.13
- PBM binding z-score [17]: -0.815
- PBM binding z-score [18]: -0.853
- PBM binding z-score [19]: -0.656
- PBM binding z-score [20]: 0.716
